T cruzi growth-1 – blocks T. cruzi growth in NIH3T3 culture. T. cruzi beta-gal in NIH3T3, GalScreen luminescence, 90 h. inhibition, % at 8.34 µM. 5.9% of 77,000 active. AID 624255;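 active = mean inhibition above about 93%, with at least 55% of replicates each passing it, limit read from the data, passing the limit was not always enough; inconclusive = only one of those two conditions holds; inactive = neither condition holds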
C diff HTS – inhibitors of Clostridium difficile growth; Clostridium difficile clinical isolate growth, OD600, 24 h; hits give low values; growth activity, negative = inhibition, % at 16 µg/mL (by protocol); 0.25% of 86,000 active; AID 1259249;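 active = mean growth activity at or below -80% and every replicate also at or below -80%; inconclusive = mean at or below -80% but some replicate above -80%; inactive = mean growth activity above -80%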;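 note: 0% = DMSO wells and -100% = levofloxacin 16 µg/mL wells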
Pf Dd2 growth – inhibitors of Plasmodium falciparum Dd2 growth; P. falciparum Dd2 growth, SYBR Green, 72 h; hits give low values; activity change, % at 10 µM; 2.3% of 94,000 active; in the data active = activity change below about -80%; inconclusive = no clear call, values can overlap the other calls
T cruzi growth-2 – inhibitors of T. cruzi proliferation; T. cruzi beta-gal in NIH3T3, GalScreen luminescence, 90 h; 72% of 5,600 active; inhibition, % at 8.35 µM; AID 651739; shares compounds with T cruzi growth-1;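 active = mean replicate inhibition above about 95% and at least 55% of replicates individually reaching it, limit read from the data; inconclusive = only one of the two criteria is met; inactive = neither criterion is met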
T cruzi growth-3 – blocks T. cruzi growth in NIH3T3 host cells. inhibition, % at 2.09 µM. shares compounds with T cruzi growth-1. 21% of 5,600 active. T. cruzi beta-gal in NIH3T3, GalScreen luminescence, 90 h;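 active = mean inhibition above about 95%, with at least 55% of replicates also reaching it, limit read from the data; inconclusive = meets just one of the two conditions; inactive = meets neither condition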;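 note: plate controls were neutral control median for no effect and positive control median for full effect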
3T3 cytotox – kills mouse NIH/3T3 fibroblasts. shares compounds with T cruzi growth-1. NIH/3T3 viability, CellTiter-Glo ATP luminescence, 90 h. cytotoxicity (signal decrease), % at 8.35 µM. 14% of 5,600 active. AID 651742;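 active = mean signal decrease across replicates above about 35% based on untreated-well scatter, with enough replicates individually passing, limit read from the data; inconclusive = no rule stated though some were filed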;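 note: 0% = median of neutral control wells and 100% = median of positive control wells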
3T3 cytotox 2 – kills mouse NIH/3T3 fibroblasts | AID 651744 | inhibition, % at 24.9 µM | shares compounds with T cruzi growth-1 | 56% of 5,600 active | NIH/3T3 viability, CellTiter-Glo ATP luminescence, 90 h;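 active = mean loss of cell viability signal at or above a set limit, and enough replicates individually reaching it; inconclusive = meets only the mean limit or only the replicate share; inactive = meets neither condition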;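 note: 0% = median of neutral control wells and 100% = median of positive control wells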
Starred values were filed as active, the others as inactive; u = inconclusive; x = no result given. Shown are actives, neighbours in structure and some others; about 6.7% of the full set was active somewhere.

SMILES	T cruzi growth-1	C diff HTS	Pf Dd2 growth	T cruzi growth-2	T cruzi growth-3	3T3 cytotox	3T3 cytotox 2
COc1ccccc1S(=O)(=O)N1C[C@H](O)COC[C@H]2O[C@@H](CC(=O)O)CC[C@@H]21	-19	x	3	x	x	x	x
C[C@@H]1CN([C@H](C)CO)C(=O)c2cc(NC(=O)CCN3CCOCC3)ccc2O[C@@H]1CN(C)C(=O)Nc1ccc(F)cc1	-1	6	40	x	x	x	x
CCC(=O)N[C@@H]1CC[C@@H](CC(=O)NCCN2CCCCC2)O[C@@H]1CO	-75	x	7	x	x	x	x
COc1ccc(CNC(=O)C[C@@H]2CC[C@@H](NC(=O)c3ccc4c(c3)OCO4)[C@@H](CO)O2)cc1	13	-4	-5	x	x	x	x
C[C@H]1CN([C@@H](C)CO)C(=O)Cc2cc(NC(=O)Cc3cn(C)c4ccccc34)ccc2O[C@H]1CN(C)Cc1ccc(C(=O)Nc2ccccc2N)cc1	102*	-2	-73	96*	57	24	63*
O=C(C[C@H]1CC[C@H]2[C@@H](COC[C@H](O)CN2CCC(F)(F)F)O1)NCc1ccc(Oc2ccccc2)cc1	108*	20	x	104*	26	10	17
COCC#Cc1ccc2c(c1)O[C@H](CN(C)Cc1ccccc1F)[C@H](C)CN([C@@H](C)CO)S2(=O)=O	-25	-1	-19	x	x	x	x
CC(C)NC(=O)Nc1cccc2c1O[C@@H](CN(C)Cc1ccc(C(=O)O)cc1)[C@H](C)CN([C@H](C)CO)C2=O	x	-3	4	x	x	x	x
CC(=O)N1[C@@H]2c3cccc(=O)n3C[C@@H]2[C@@H](CO)[C@@H]1C(=O)N[C@H](C)c1ccccc1	-6	-3	5	x	x	x	x
CO[C@@H]1CN(C)C(=O)c2cc(NC(=O)c3ccc(F)cc3)ccc2OC[C@H](C)N(C(=O)c2ccc(F)cc2)C[C@@H]1C	-8	x	-65	x	x	x	x
O=C(C[C@H]1CC[C@@H]2[C@H](COC[C@H](O)CN2Cc2cccc(C(F)(F)F)c2)O1)NCc1ccc(Cl)cc1	144*	74	-1	103*	7	13	99*
COc1ccc(S(=O)(=O)N(C)C[C@H]2Oc3ccc(NS(C)(=O)=O)cc3CC(=O)N([C@@H](C)CO)C[C@@H]2C)cc1	47	3	20	x	x	x	x
Cc1ccc(-c2ccc3c(c2)O[C@H](CN(C)Cc2ccc(F)cc2)[C@H](C)CN([C@@H](C)CO)S3(=O)=O)cc1	97*	5	-25	106*	u	19	69*
COc1ccc(S(=O)(=O)Nc2ccc3c(c2)CC(=O)N([C@@H](C)CO)C[C@@H](C)[C@@H](CN(C)Cc2ccccc2)O3)cc1	74	-8	-12	x	x	x	x
C[C@H](CO)N1C[C@H](C)[C@@H](CN(C)S(=O)(=O)c2ccc(C(F)(F)F)cc2)OCc2ccccc2-c2ccccc2C1=O	102*	7	-74	102*	79	28	54*
C[C@H]1CN([C@@H](C)CO)C(=O)Cc2cc(N(C)C)ccc2O[C@H]1CN(C)Cc1ccc2c(c1)OCO2	1	3	23	x	x	x	x
C[C@H]1CCCCO[C@H](CN(C)S(=O)(=O)c2ccc(Cl)cc2)[C@@H](C)CN([C@@H](C)CO)C(=O)c2cc(NC(=O)Nc3ccc(C(F)(F)F)cc3)ccc2O1	75	1	-72	x	x	x	x
C[C@H]1CN([C@@H](C)CO)C(=O)c2cccc(NC(=O)Nc3ccccc3)c2O[C@@H]1CN(C)Cc1ccc(C(F)(F)F)cc1	73	11	-32	x	x	x	x
C[C@@H]1CN([C@@H](C)CO)C(=O)Cc2cc(NC(=O)C3CC3)ccc2O[C@H]1CN(C)Cc1ccc(Cl)c(Cl)c1	124*	33	-61	98*	33	40*	106*
Cc1cccc(S(=O)(=O)N2CC[C@@H]3[C@H]2c2cc(Br)ccc2N(C)[C@H]3CO)c1	74	74	40	x	x	x	x
O=C(C[C@H]1C=C[C@H](NC(=O)c2ccncc2)[C@H](CO)O1)Nc1ccc(-c2ccccc2)cc1	x	-2	16	x	x	x	x
O=C(c1ccc2c(c1)OCO2)N1CCCCN2[C@H](CO)[C@@H](c3ccc(-c4ccccc4)cc3)[C@H]2C1	102*	-1	0	86	55	28	68*
C[C@@H]1CCCCO[C@@H](CN(C)S(=O)(=O)c2ccccc2)[C@H](C)CN([C@@H](C)CO)C(=O)c2cc(NS(=O)(=O)c3ccc(Cl)cc3)ccc2O1	116*	-8	-1	101*	78	-6	-6
C[C@@H]1CN([C@@H](C)CO)C(=O)c2cc(C3=CCCC3)cnc2O[C@H]1CN(C)C(=O)c1ccncc1	-75	0	31	x	x	x	x
C[C@@H]1CCCCO[C@@H](CN(C)Cc2ccc(Cl)c(Cl)c2)[C@H](C)CN([C@H](C)CO)C(=O)c2cc(NS(=O)(=O)c3cccs3)ccc2O1	u	-6	-74	109*	113*	-30	107*
SMILES	T cruzi growth-1	C diff HTS	Pf Dd2 growth	T cruzi growth-2	T cruzi growth-3	3T3 cytotox	3T3 cytotox 2
C[C@@H]1CN([C@@H](C)CO)C(=O)c2cc(C3=CCCC3)cnc2O[C@H]1CN(C)S(C)(=O)=O	x	0	17	x	x	x	x
C[C@H]1CN([C@@H](C)CO)C(=O)Cc2cc(NC(=O)CCN3CCOCC3)ccc2O[C@@H]1CN(C)C(=O)Nc1ccccc1	20	2	37	x	x	x	x
CC(=O)N(C)C[C@@H]1Oc2cc(C#Cc3ccccc3F)ccc2S(=O)(=O)N([C@H](C)CO)C[C@@H]1C	67	-20	-46	x	x	x	x
CN(C)C(=O)c1ccc(-c2cccc(-c3nc(C(=O)NC4CCCCC4)cc4c3[C@@H](CCO)N([S@](=O)C(C)(C)C)C4)c2)cc1	72	x	-74	x	x	x	x
Cc1noc(C)c1NC(=O)Nc1ccc2c(c1)C(=O)N([C@@H](C)CO)C[C@H](C)[C@@H](CN(C)C(=O)Cc1ccccc1)OCCCC[C@@H](C)O2	45	-1	-42	x	x	x	x
C[C@H]1CN([C@@H](C)CO)C(=O)c2cc(NS(=O)(=O)c3ccc(F)cc3)ccc2O[C@@H]1CN(C)Cc1ccc(-c2ccccc2)cc1	u	18	24	106*	46	2	103*
CO[C@@H]1CN(C)C(=O)c2ccc(NS(=O)(=O)c3ccccc3F)cc2OC[C@@H](C)NC[C@H]1C	-1	x	20	x	x	x	x
CC=Cc1ccc2n(c1=O)C[C@H]1[C@H](CO)[C@@H](C(=O)N[C@@H](C)c3ccccc3)[C@@H]2N1Cc1cccnc1 (mixture of isomers)	52	-1	2	x	x	x	x
C[C@H]1CN([C@@H](C)CO)C(=O)c2cccc(NS(=O)(=O)c3ccccc3)c2O[C@@H]1CN(C)Cc1ccc(C(=O)Nc2ccccc2N)cc1	x	-2	-54	x	x	x	x
C[C@H]1CCCCO[C@@H](CN(C)Cc2ccc(C(F)(F)F)cc2)[C@@H](C)CN([C@@H](C)CO)C(=O)c2cc(NC(=O)NC3CCCCC3)ccc2O1	72	4	-25	x	x	x	x
C[C@H]1CN([C@@H](C)CO)S(=O)(=O)c2ccc(/C=C/c3ccccc3)cc2O[C@@H]1CN(C)C(=O)c1ccc2c(c1)OCO2	118*	2	-63	104*	61	30	38*
CCNC(=O)C[C@@H]1C=C[C@@H](NC(=O)C2CCC2)[C@H](CO)O1	x	-2	x	x	x	x	x
CC(C)NC(=O)N1CC2(C1)[C@H](c1ccccc1)[C@H](CO)N2Cc1cncnc1	x	5	1	x	x	x	x
N#C[C@@H]1[C@H](c2ccc(-c3cccc(F)c3)cc2)[C@@H](CO)N1c1nc(-c2ccccc2)cs1	x	-2	17	x	x	x	x
